Source: PubChem (National Center for Advancing Translational Sciences (NCATS))
In the library only some 12% were active in any assay of this set; here they are far more common.
G9a block – blocks human histone lysine methyltransferase G9a; Q96KQ7; G9a H3K9 monomethylation, AlphaScreen, 2 h; Potency, µM (series often up to 102 µM), for the others: at the highest dose activity, negative = inhibition, hits mostly inhibitors; actives 8.8% (n = 350,000); AID 504332; further: on the % scale 0 is the no-effect control and ±100 the full control effect; nearly all actives have a fitted effect of over 75% in size
Target sequence (Q96KQ7 913-1193 limits assumed): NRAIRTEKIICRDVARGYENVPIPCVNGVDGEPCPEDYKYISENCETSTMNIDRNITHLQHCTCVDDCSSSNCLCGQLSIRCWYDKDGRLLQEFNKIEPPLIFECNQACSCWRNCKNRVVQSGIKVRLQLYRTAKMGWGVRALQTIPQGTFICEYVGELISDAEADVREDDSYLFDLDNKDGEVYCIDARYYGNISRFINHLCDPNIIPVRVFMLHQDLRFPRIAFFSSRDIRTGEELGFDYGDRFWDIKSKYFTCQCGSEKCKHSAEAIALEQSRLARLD
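Signal arises when biotinylated H3K9 peptide, once monomethylated, bridges streptavidin donor and antibody-captured acceptor beads. Enzyme at 20 nM was preincubated 15 min with test compounds; peptide 500 nM and SAM 20 uM then reacted for 2 h.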
HP1b binding inh – HP1-beta chromodomain-methylated histone interaction inhibition. Potency, µM (titrated, usually from 114 µM), for inactives: at the top dose activity change, negative = inhibition, hits mostly inhibitors. AID 540317. actives 0.56% (n = 390,000). P83916. AlphaScreen HP1-beta / biotin-H3K9me3 peptide binding; further: nearly all actives have a fitted effect of over 70% in size
Target sequence (P83916 whole entry, looked up): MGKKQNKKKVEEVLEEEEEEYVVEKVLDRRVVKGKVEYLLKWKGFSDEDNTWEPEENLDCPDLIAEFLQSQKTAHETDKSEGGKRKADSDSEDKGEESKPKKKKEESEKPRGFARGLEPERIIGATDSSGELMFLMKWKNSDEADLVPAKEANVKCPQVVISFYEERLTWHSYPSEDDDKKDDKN
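HP1-beta protein (50 nM final) preincubated 30 min at room temperature with biotinylated H3(1-18)K9me3 peptide (50 nM) in PBS pH 7.4, 0.01% Tween-20, then compound added for 30 min. AlphaScreen streptavidin donor/nickel chelate acceptor beads (10 ug/mL final), 30 min dark, luminescence read.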
Sfp PPTase inh – Sfp phosphopantetheinyl transferase inhibition | Q9F4F7 | Biochemical Sfp PPTase activity, qHTS | Potency, µM, for inactives: largest response in the series, negative = inhibition, most hits filed as inhibitors | actives 3.5% (n = 310,000) | AID 1490;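 further: the enzyme is Sfp with the accession as filed and its product quenches rhodamine fluorescence; 0% = enzyme reaction without inhibitor and -100% = no enzyme wells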
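Compounds were incubated with enzyme (final 15 nM) for 15 min at room temperature before substrate addition started the reaction. Fluorescence at 525 nm excitation, 598 nm emission was recorded immediately and after 30 minutes.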
BAZ2B inh – inhibitors of human BAZ2B bromodomain | Potency, µM (highest dose often 114 µM), inactives show at the highest dose activity change, negative = inhibition, usual class: inhibitors | Q9UIF8 | actives 4.4% (n = 360,000) | AlphaScreen BAZ2B-H3K14Ac peptide displacement; further: on the % scale 0 is the no-effect control and ±100 the full control effect; nearly all actives have a fitted effect of over 60% in size
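Inhibition is scored as reduced AlphaScreen emission. The BAZ2B/b-H3(5-23)K14Ac complex (50 nM each) in PBS pH 7.4, 0.01% Tween-20 meets compound (up to 110 uM) for 30 min at RT before bead addition.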
JMJD2A Tudor inh – blocks the human JMJD2A Tudor domain; O75164; AlphaScreen JMJD2A-Tudor / H3K4me3 peptide binding; Potency, µM (top dose mostly 114 µM), without a hit: at the highest dose activity change, negative = inhibition, usual class: inhibitors; actives 4.4% (n = 390,000); AID 504339; further: on the % scale 0 is the no-effect control and ±100 the full control effect; nearly all actives have a fitted effect of over 50% in size
* hit, by the source's call; ? = inconclusive; . = no result shown; ! = not active in a repeat; [ ] = another dose, or the depositor's remark. The call rests on the fitted dose curve; in most records, active means well fitted curve in the direction sought with a large enough effect; inconclusive means small, poorly fitted or top-dose-only effect, or another doubt; inactive means no such curve, though single readings can be large; an effect the other way counts as inactive or inconclusive. Potency means the concentration at half of the fitted maximal effect.

SMILES	G9a block	HP1b binding inh	Sfp PPTase inh	BAZ2B inh	JMJD2A Tudor inh
CCOC(=O)c1ccccc1NC(=O)c1cccs1	32%	39%	-6%	22%	-2%
O=S1(=O)c2ccccc2N=NN1Cc1ccc(Cl)cc1	0.63µM*	-18%	50µM*	?	79µM*
O=C(Nc1cccc(Cl)c1Cl)c1cc(S(=O)(=O)N2CCCc3ccccc32)ccc1F	20%[59 µM]	51%	.	6%	6%
CCN1CCN(C(=S)c2ccc(Br)cc2)CC1	10%[0.501 µM]	?	14µM*	-13%	-28%
CN(CC(=O)NC(=O)NCc1ccccc1)Cc1ccc(Cl)cc1	45µM*	45%	-13%	-3%	16%
COc1cc(CNn2c(C)n[nH]c2=S)cc(Cl)c1OCc1ccc(F)cc1	?	15%	-26%	?	-22%
O=C(Nc1cccc(C(=O)O)c1)/C(=C\c1ccc2c(c1)OCO2)NC(=O)c1ccccc1Cl	.	13%	-1%	?	-6%
CCCCc1ccc(NC(=O)CSC2=C(C#N)C(c3ccco3)C3=C(CCCC3=O)N2)cc1 (stereo unspecified)	-9%[12.7 µM]	5%	7.9µM*	?	-35%
OCC1OC([S-])[C@H](O)C(O)C1O.[Au+] (stereo partly specified)	?	.	2.2µM*	.	.
CC(=O)C(C)Oc1ccc2c3c(c(=O)oc2c1)CCCC3 (stereo unspecified)	-8%	30%	9%	24%	-14%
CNS(=O)(=O)c1cccc(C(=O)OCC(=O)NC2CCCC(C)C2C)c1 (stereo unspecified)	.	27%	.	.	-11%
CCn1ncc(Br)c1C(=O)Nc1cc(C)on1	.	31%	9%	-9%	-11%
CCOC(=O)CN1C(=O)S/C(=C/c2ccc(N3CCCCC3)o2)C1=O	3.2µM*	17%	14µM*	-7%	50µM*
O=C(Nc1ccccc1)c1cnc2n(c1=O)CCS2	50µM*	44%	4%	9%	-7%
COc1ccc(N2CCN(C(=O)CCCCCn3c(=O)[nH]c4ccsc4c3=O)CC2)cc1	40µM*	-16%	10%	-21%	-25%
Clc1ccccc1Cc1noc(CN2CCSCC2)n1	19%[12.7 µM]	26%	4%	-6%	1%
CC12CCC(=O)N1C(C(=O)Nc1nc3ccc(S(C)(=O)=O)cc3s1)CS2 (stereo unspecified)	?	26%	13%	-10%	-10%
CN1C2C=C3C(C#N)=C(N)C(C#N)(C#N)[C@H](c4c(F)cccc4F)[C@H]3C1CC2 (stereo partly specified)	50µM*	30%	9%	?	-22%
S=C(Nc1ccc2c(c1)OCO2)Nc1ccc2c(c1)OCO2	?	?	-17%	?	-21%
Cc1cc(Cn2nnnc2-c2ccncc2)cc(C)c1O	35µM*	47%	11%	-11%	-6%
Cc1ccc(CSc2nc3ccncc3[nH]2)cc1	6%	34%	0%	11%	-12%
CCc1cccc2sc(N(CCCN3CCOCC3)C(=O)CS(=O)(=O)c3ccccc3)nc12	6%	17%	.	5%	?
Clc1ccc(-c2nnc(-c3cccnc3)o2)cc1	16%	39%	7%	8%	-16%
Cc1ccc(Nc2nc(-c3c(C)n(C)n(-c4ccccc4)c3=O)c(C)s2)cc1	50µM*	6%	-2%	?	?
Cc1c(NC(=O)C2CC=CCC2C(=O)O)c(=O)n(-c2ccccc2)n1C (stereo unspecified)	-47%[12.7 µM]	11%	9%	79µM*	-19%
SMILES	G9a block	HP1b binding inh	Sfp PPTase inh	BAZ2B inh	JMJD2A Tudor inh
COc1ccc(S(=O)(=O)N(Cc2ccc(OC)c(OC)c2)Cc2ccco2)cc1	50µM*	9%	17%	?	-12%
CCN1C(=O)/C(=C2/C(=O)N3c4c(cc(OC(C)=O)cc42)C(C)=CC3(C)C)SC1=S	2.8µM*	?	7%	2µM*	?
COc1ccc(C(NC(=O)C(C)C)c2ccc3cccnc3c2O)cc1 (stereo unspecified)	.	46%	8%	45µM*	-26%
C[C@@H]1CN([C@@H](C)CO)C(=O)c2cccc(NC(=O)C3CCOCC3)c2O[C@H]1CN(C)S(=O)(=O)c1ccc(Cl)cc1	.	48%	.	.	-4%
O=S(=O)(Nc1c(Br)cc(Br)c2cccnc12)C1CC1	.	20%	.	.	25µM*
Cc1cc(NC(=O)COC(=O)c2cc3c(s2)CCC(C)C3)no1 (stereo unspecified)	7%[59 µM]	27%	9%	-1%	-10%
COc1ccc(CCNC(=O)C23CN(Cc4ccccc4)CC2C(c2cccc([N+](=O)[O-])c2)=NO3)cc1 (stereo unspecified)	?	4%	1%	-37%	?
COc1ccc(NC(=O)/C(Cl)=C(/Cl)S(=O)Cc2ccccc2)cn1 (stereo unspecified)	11µM*	49%	40µM*	10%	-9%
CCOc1ccc(-c2nn(-c3ccccc3)cc2/C=C2\SC(=S)N(Cc3ccco3)C2=O)cc1	9%[59 µM]	-2%	1%	-9%	?
O=C(COC(=O)CCC(=O)N1CCOCC1)Nc1ccc(Br)cc1Br	.	12%	.	.	-6%
Cc1ccccc1C(=O)NC(CC(C)C)C(=O)OCc1cc(=O)n2cc(Br)ccc2n1 (stereo unspecified)	24%[59 µM]	16%	-12%	-3%	-10%
Cc1cc(-n2c(C)cc(C(=S)N3CCOCC3)c2C)ccc1Br	13µM*	?	-27%	45µM*	?
Nc1c(C(=O)NCc2ccco2)c2nc3ccccc3nc2n1CCc1ccccc1F	?	81%	56µM*	8%	14%
O=S(=O)(c1ccc(C(F)(F)F)cc1)N1CCN(CCc2ccccc2)CC1	2%	58%	13%	2%	-3%
O=C(O)c1ccc2ccc3ccccc3c2c1	.	30%	.	.	-11%
COc1ccccc1Nc1nn2c(=O)c3ccc(C(=O)NCCC4=CCCCC4)cc3nc2s1	-20%[59 µM]	22%	.	-12%	-5%
O=C(Cc1ccc2c(c1)CCCC2)Nc1ccc2ccccc2c1	7.1µM*	?	-11%	-4%	-12%
CN(C)c1ccc(-c2nc(N(C)Cc3ccco3)c3ccccc3n2)cc1	.	.	25µM*	.	.
Cc1ccc(S(=O)(=O)OCCc2ccccc2)cc1	.	.	-10%	.	.
CCN1C(=O)/C(=C\c2cn(-c3ccccc3)nc2-c2cccnc2)SC1=S	1%	18%	3%	-11%	-17%
Clc1nc(Cl)nc(N(c2ccccc2)c2ccccc2)n1	50µM*	5%	-25%	79µM*	25µM*
O=C(c1coc(=O)c(Br)c1)N1CCCc2ccccc21	18µM*	-34%	79µM*	22µM*	40µM*
O=C(NC(=S)Nc1cc(Cl)ccc1O)c1cccc(Br)c1	71µM*	6%	-12%	-4%	-10%
CCOC(=O)c1nonc1NC(C)=O	16%[59 µM]	47%	28%	7%	-9%[57.1 µM]
